About 2,800 (7.6%) of roughly 37,000 compounds were called active. Inconclusive results (about 1%) are left out. This is one part of a sample in which actives are shown more often than they occur. Values without a mark were called inactive. No stated cut-off is given here; in the data, active means inhibition above about 80%; inconclusive means no clear call, values can overlap the other calls; inactive means below that.

A short description of this test: NOMO-1 AML cell viability reduction, primary screen, STK33 inhibitor project, CellTiter-Glo luminescence (AID 2330). Particulars: NOMO-1 AML viability, 72 h, stronger effect = higher value, concentration not given here.
By inhibition is commonly meant the drop in the measured response relative to a control, in per cent. In the case of `C[C@H]1O[C@@H](O[C@H]2CC[C@]3(CO)C4CC[C@]5(C)[C@@H](C6=CC(=O)OC6)CC[C@]5(O)[C@@H]4CC[C@H]3C2)[C@H](O)[C@H](O)[C@@H]1O[C@@H]1O[C@H](CO)[C@@H](O)[C@H](O)[C@H]1O` (stereo not given in full), the inhibition was 119% (active).

As to `CCCN(C/C=C/I)C1CCc2ccc(O)cc2C1` (stereo not given), the inhibition is 31.2%. As to `CCCCC/C=C\C/C=C\C/C=C\C/C=C\CCCCCC(=O)NCCO`, the inhibition is 10.8%.

Consider `COC1=C[C@@H]2[C@@H]3Cc4ccc(OC)c(O)c4[C@]2(CCN3C)CC1=O`, for which the inhibition is -7.75%. For the compound `CC(C)Nc1nc(Cl)nc(NC(C)C)n1`, the inhibition is 8.29%.

As for `COc1ccc(CNCc2nc3ccccc3c(=O)n2-c2ccc(F)cc2)cc1`, the inhibition is 23.8%. Take `COC1=CC23CCN(C)[C@H](Cc4cc(OC)c(OC)cc42)C3=CC1=O`: the inhibition is 24.6%.

As to `CCCCCCCCCCCCCC(=O)O[C@@H]1[C@@H](C)[C@@]2(O)[C@@H](C=C(CO)C[C@]3(O)C(=O)C(C)=C[C@@H]23)[C@@H]2C(C)(C)[C@]12OC(C)=O`, the inhibition was 98.2% (active). In the case of `CCCCn1c(C)c(C(C)=O)c2c(OCC(=O)O)c(Cl)c(Cl)c(Cl)c21` it was -7.33%; in that of `O=C(Nc1ccc2c(C(F)(F)F)cc(=O)oc2c1)c1nc2ncccn2n1`, 7.98%; in that of `Cc1cc(OCc2cc(C(=O)O)oc2C)c2c3c(c(=O)oc2c1)CCCC3`, 0.325%. In the case of `c1ccc2c(c1)[I+]c1ccccc1-2`, the inhibition is 141% (active). As to `COc1ccccc1N1C(=O)NC(=O)C(CCc2ccncc2)(Cc2cccc3ccccc23)C1=O` (stereo not given), the inhibition was 32.3%.

As for `COc1ccc2[nH]cc(CCNCc3ccc(Br)cc3)c2c1`, the inhibition was 48.6%. Turning to `O=C(c1ccccc1)C12CN3CN(CN(C3)C1)C2`, the inhibition was -14.9%. `C=CC(C)(C)c1cc2cc3c(cc2oc1=O)O[C@H](C(C)(C)O)C3`: the inhibition was 45.2%. `COc1c(C(C)C)cc2c(c1O)[C@@]1(C(=O)O)CCCC(C)(C)C1CC2` (stereo not given in full): the inhibition is 16%. In the case of `Cc1ncsc1CCCl`, the inhibition is 11.2%. Turning to `C[C@H]1CCC/C=C/C2C[C@H](O)C[C@H]2[C@H](O)/C=C\C(=O)O1` (stereo not given in full), the inhibition was 122% (active). With `CC(C)c1ccc2c(c1O)CC[C@H]1C3=C(CC[C@]21C)C(=O)OC3`, the inhibition was 24.4%.

The record behind these values is PubChem BioAssay AID2330 (Broad Institute, 2010).
